FMDV inh – antivirals against foot and mouth disease virus | FMDV antiviral cell-based qHTS | Potency, µM (top dose mostly 57.9 µM), usual class: inhibitors | hit rate 1.2% among 410,000; calls by dose curve; tested in HEK293T cells; also: read-out not given here; nearly all actives have a fitted effect of over 45% in size
Lassa entry inh – Lassa virus entry inhibition | Lassa virus pseudotype entry inhibition, cell reporter | Potency, µM (series often up to 37.9 µM), most hits filed as inhibitors | hit rate 1.2% among 300,000; calls by dose curve; tested in HEK293 cells; also: nearly all actives have a fitted effect of over 50% in size
VACV mCherry inh – inhibitors of vaccinia virus infection (mCherry reporter signal); Vaccinia virus mCherry reporter infection, fluorescence; Potency, µM (doses to about 36.5 µM), actives largely listed as inhibitors; hit rate 0.63% among 310,000; calls by dose curve; tested in A549 cells; also: nearly all actives have a fitted effect of over 35% in size
HCMV antiviral – human cytomegalovirus inhibition | HFF cells, HCMV-luciferase reporter, 72 h; stronger effect = lower value | activity change, negative = inhibition, % at 57.5 µM | hit rate 4.5% among 410,000 | AID 1259415; in the data active = activity change below about -60%; inconclusive = no clear call, values can overlap the other calls; inactive = above about -39%
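After 16 h attachment at 37C, HFF cells received test compound and HCMV-luciferase (1 PFU/cell); reporter luminescence read 72 h later, data normalized against buffer-only and known inhibitor Salinomycin.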
Marburg entry inh – Marburg virus entry inhibition; hit rate 1.8% among 300,000; Marburg virus pseudotyped entry inhibition, cell reporter; AID 540276; Potency, µM (series often up to 37.8 µM), usual class: inhibitors; calls by dose curve; tested in HEK293 cells
Vaccinia Venus – inhibitors of vaccinia virus (Venus reporter); Vaccinia virus Venus reporter expression, fluorescence; AID 720580; Potency, µM (series often up to 36.5 µM), hits mostly inhibitors; hit rate 0.46% among 330,000; calls by dose curve; tested in A549 cells; also: nearly all actives have a fitted effect of over 30% in size
Numbers stand for hits; n = inactive; u = inconclusive; x = no result shown; ! = not active in a repeat; [ ] = another dose, or the depositor's remark. This is a sample that favours compounds with a hit; in the whole collection about 6.5% have one here.

SMILES	FMDV inh	Lassa entry inh	VACV mCherry inh	HCMV antiviral	Marburg entry inh	Vaccinia Venus
O=C(O)c1cc(N/N=C/c2ccc(N3CCOCC3)cc2)ccc1Cl	14µM	x	x	n	x	x
COc1ccc(C(=O)N2CCC(C(=O)Nc3ccc(Cl)cc3)CC2)cc1	n	n	n	n	n	n
COc1ccc2[nH]c(=O)c(CN(Cc3cccs3)S(=O)(=O)c3cccc4nsnc34)cc2c1	n	u	x	u	16µM!	x
CC(Nc1ccc(-c2nc(-c3ccccn3)no2)cc1[N+](=O)[O-])c1ccccc1 (configuration not stated)	n	n	n	n	n	n
N#Cc1cccc(NC(=O)COc2ccc(-n3ccnc3)cc2)c1	28µM	n	x	n	n	x
CCn1nc(-c2ccccc2)c2nc3ccccc3nc21	u	n	x	-60	n	n
CC(C(=O)Nc1nc(-c2ccc(F)cc2)cs1)N1C(=O)C2CC=CCC2C1=O (configuration not stated)	28µM	n	n	n	n	n
CC(=O)N1CCN(c2ccc(NCc3ccc(Br)o3)cc2)CC1	n	x	x	-62	x	x
COc1cc2[nH]c(C(=O)Nc3ccc4c(c3)OCCO4)cc2c(OC)c1OC	u	n	n	n	u	n
Cc1cccc(-c2nnc(SCc3cc(=O)c4cccc(Cl)c4[nH]3)n2C)c1	25.1µM	n	n	u	x	n
CCOC(=O)[C@]12Cc3cc(C)ccc3[C@H]1N(C1CCCCC1)C(=O)c1ccccc12	7.94µM	x	u	-103.5	x	u
CN(CC(=O)O)c1ccc(/C=C/c2ccnc3ccccc23)cc1	x	x	n	x	x	n
CC1=CC2C(C(O)CC3(C)C2CC(C)C32OCOC23COCO3)C2(C)C/C(=C\O)C(=O)C=C12 (configuration not stated)	39.8µM	u	u	-98.9	7.94µM	12.6µM
COc1cc2c(cc1/C=C/[N+](=O)[O-])OCO2	14µM	u	u	-108	u	u
CC1C/C(=C/c2ccncc2)C(=O)/C(=C/c2ccncc2)C1 (configuration not stated)	10µM	x	x	-101	x	x
CC1CCC/C(=C\c2ccc(O)cc2)C1=O (configuration not stated)	n	x	x	n	x	x
CCN1CCCC1CNC(=O)c1cnn(-c2nccc(-c3ccc(C)o3)n2)c1C1CC1 (configuration not stated)	n	x	n	x	x	n
Cc1cc(NC(=O)CSc2nnnn2-c2ccccc2C)no1	n	n	n	-113	n	n
CCC(=O)N1CCc2cc(S(=O)(=O)NC(CC(C)C)C(=O)Nc3cc(C)ccc3OC)ccc21 (configuration not stated)	n	n	n	n	n	n
COc1ccc(C(=O)c2sc(Nc3cc(Cl)ccc3C)nc2N)cc1OC	n	n	n	n	x	n
COc1ccc(CN2CC[C@H]3C=CC[C@@H](C(=O)Nc4nccs4)[C@H]3C2=O)cc1OC	x	x	n	x	x	n
COc1ccc(-c2csc(N(CCCN(C)C)C(=O)c3ccc(OC)c(OC)c3)n2)cc1	u	x	n	n	x	n
COc1ccc(C2(O)CC3CCC(C2)N3c2cc(C)nc(-c3ccccc3)n2)cc1 (configuration not stated)	u	n	n	n	11.6µM	n
CCN(CC)S(=O)(=O)c1ccc(NC(=O)c2ccc(OCC3CCCO3)cc2)cc1 (configuration not stated)	28.2µM	x	x	-89.9	x	x
CC1CCCN(CCOCCOc2ccc(Br)cc2Cl)C1 (configuration not stated)	u	u	n	-63.6	15.8µM	n
SMILES	FMDV inh	Lassa entry inh	VACV mCherry inh	HCMV antiviral	Marburg entry inh	Vaccinia Venus
COCC(=O)N1CC(=O)N2[C@@H](CO)[C@@H](c3ccc(Br)cc3)[C@@H]2C1	x	x	x	n	x	x
N#Cc1ccccc1Cn1c(=O)n(Cc2ccc(C(=O)NCc3ccco3)cc2)c(=O)c2sccc21	n	n	n	n	n	n
O=C1c2ccccc2NC(c2ccc(-c3cccc([N+](=O)[O-])c3)o2)N1O (configuration not stated)	n	u	12.6µM	-78.7	u	u
O=C(NCc1nc2ccccc2[nH]1)C1=C[C@@H](C2CCCCC2)C[C@@H](OCc2ccc(CO)cc2)O1	u	x	n	u	x	u
COc1ccc(N2CCN(c3nc4c(c(=O)n(C)c(=O)n4C)n3Cc3ccccc3)CC2)cc1	n	8.9µM	n[1.46 µM]	n	10µM	u
COc1ccc(-c2cc(C(=O)NCCc3ccc(OC)c(OC)c3)c3ccccc3n2)cc1	n	u	n	n	x	n
CNC(=S)N(CCc1cccc(C)c1)Cc1cc2cc(OC)c(OC)cc2[nH]c1=O	n	n	n	n	u	n
Cc1ccc(S(=O)(=O)N2CCN(c3nc(-c4cnccn4)nc4ccccc34)CC2)cc1	x	x	n	x	x	n
Cc1ccc(C(C)C)c(OCC(=O)Nc2ccccc2N2CCN(C)CC2)c1	31.6µM	10µM	x	-73.7	u	u
CCCC[C@]12Cc3cc(C#N)ccc3[C@H](O1)c1c(c3cc(F)ccc3oc1=O)O2	x	x	x	x	n	x
Cc1cc(C)cc(NS(=O)(=O)c2ccc(NC(=S)NC(=O)c3ccc(Br)o3)cc2)c1	n	n	x	-76	16µM	u
CSc1ccc(Cn2c(C)c(C(=O)NCc3ccc(C(C)C)cc3)sc2=O)cc1	n	x	n	n	x	n
C[C@H]1CC[C@H]2C(=O)N[C@H](Cc3ccccc3)C(=O)N2[C@H]1c1ccccc1	x	x	x	x	n	x
Cc1sc2ncnc(N3CCC(C(=O)Nc4nc(-c5ccc(F)cc5)cs4)CC3)c2c1C	n	u	n	-65.4	u	n
C=CC[n+]1c(-c2ccc(C)cc2)csc1Nc1ccc(NC(C)=O)cc1	u	2.3µM	x	-88	6.5µM	x
Cc1cccc(C)c1NC(=O)c1oc2c(c1C)-c1nn(Cc3ccccc3)cc1CC2	u	n	u	-81.5	x	u
Cc1nn(C)c(C)c1CNC(=O)c1cc2n(n1)C(C(F)(F)F)CC(c1cccs1)N2 (configuration not stated)	x	n	n	-69	n	n
CCC(C(=O)N1CCN(c2ccccc2)CC1)n1c(C)c2cnn(-c3ccccc3)c(=O)c2c1C (configuration not stated)	u	n	n	n	n	n
O=S(=O)(Nc1ccc(F)cc1F)c1ccc(-n2cccn2)cc1	n	n	n	n	x	n
COc1cc(/C=N/NC(=O)COc2ccc(C)cc2)ccc1OC(=O)c1cccs1	n	9.2µM	n	n	n	n
COc1cccc(CC2(CO)CCCN(C/C=C/c3ccccc3OC)C2)c1 (configuration not stated)	n	x	x	n	x	x
O=C(Nc1cccc(C(F)(F)F)c1)C1CCCN(S(=O)(=O)c2cccc3nonc23)C1 (configuration not stated)	n	n	n	n	n	n
c1csc(CNc2ncnc3sccc23)c1	u	u	x	-79	n	x
Cc1ccc(-c2cn3cccnc3n2)cc1NC(=O)Cc1ccccc1	n	n	n	n	x	n
Cc1cc2c(cc1NC(=O)c1ccccc1C)n(C)c(=O)c(=O)n2C	n	n	n	n	x	n
O=[N+]([O-])c1ccccc1S(=O)(=O)NCc1ccccn1	x	x	n	x	x	n
Cc1cc(Cl)ccc1NC(=S)NCc1ccc(Cl)cc1	n	n	u	n	n	u
CC(C)CNC(=O)c1csc(C(O)C(C)C)n1 (configuration not stated)	x	x	x	n	x	x
Clc1ccc(OCCCN2CCCCC2)c(Br)c1	n	u	n	n	14.6µM	n
COc1ccc(CN2CCC3(CC2)c2ccccc2[C@@H](NC(=O)c2ccsc2)[C@@H]3OC)cc1O	n	x	n	x	x	n

Screening results from PubChem BioAssay.
